IL-1B inflam inh: blocks inflammasome-driven IL-1 beta release. THP-1 LPS/ATP IL-1B secretion, AlphaLISA, 16 h; stronger effect = lower value. activity change, % at 57.5 µM. 4.7% of 360,000 active. AID 743279; in the data active = activity change below about -50%; inconclusive = mostly about -30% to -49%
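THP-1 cells pretreated 1 hr with compounds (up to 57.5 uM final), then stimulated with LPS (250 ng/mL final) plus ATP (1.25 mM final); secreted IL-1B measured by AlphaLISA after 16 hr, decreased signal indicating inhibition.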
HT1080-NT tox: kills 2HG-producing HT-1080-NT fibrosarcoma cells; HT-1080-NT fibrosarcoma viability, CellTiter-Glo ATP luminescence, 48 h; Potency, µM (titrated, usually from 46.1 µM), hits mostly cytotoxic; 1.6% of 360,000 active; AID 686970;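 also: NT is the 2HG producing partner of a matched IDH1 knockdown line; nearly all actives have a fitted effect of over 55% in size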
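Viability by CellTiter-Glo luminescence after 48 h compound exposure at 37C of HT-1080-NT cells (750/well, RPMI, 5% FBS). % activity scaled between DMSO wells and medium-only wells, then curve-fitted and categorized by curve class.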
TDP1 cell CPT: growth inhibition of DT40 Tdp1-/-;hTDP1 cells with camptothecin (screen for TDP1 inhibitors) | chicken DT40 Tdp1-/-;hTDP1 cells + 20 nM CPT, ATP luminescence, 48 h | 12% of 420,000 active | AID 686979 | Potency, µM (titrated, usually from 46.2 µM), usual class: inhibitors; also: nearly all actives have a fitted effect of over 55% in size
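Chicken DT40 Tdp1-/- cells complemented with human TDP1, 400 cells/well, exposed to compounds plus 20 nM camptothecin for at least 48 h at 37 C; viability read as ATP content by CellTiter-Glo luminescence.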
TDP1 cell noCPT: qHTS for Inhibitors of human tyrosyl-DNA phosphodiesterase 1 (TDP1): qHTS in cells in absence of CPT; DT40 Tdp1-/- hTDP1 cells, no CPT, ATP luminescence, 48 h; Potency, µM (highest dose often 46.2 µM), hits mostly inhibitors; 15% of 420,000 active; also: nearly all actives have a fitted effect of over 55% in size
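Chicken DT40 Tdp1-/- cells stably complemented with human TDP1 were seeded at 400 cells/well with DMSO in place of 20 nM camptothecin. After compound pinning, cells grew at least 48 hr at 37 °C; viability read by CellTiter-Glo luminescence.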
HT1080 IDH1KD tx: kills HT-1080 cells with IDH1 knockdown. Potency, µM (series often up to 46.1 µM), actives largely listed as cytotoxic. AID 686971. HT-1080 IDH1 knockdown viability, ATP luminescence, 48 h. 2% of 360,000 active
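After a 2 h attachment period, IDH1KD HT-1080 cells took pin-transferred compound for 48 h at 37 °C; ATP-based luminescence after 10 min room-temperature reagent incubation reported viability.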
Hits are given with their value; [ ] = remark or other dose. Rows were chosen to be rich in hits. Some 19% of all compounds tested hit in one or more screens of this group. Unless noted, calls follow the shape of the dose curve; as a rule, active = well fitted curve in the direction sought with a large enough effect; inconclusive = small, poorly fitted or top-dose-only effect, or another doubt; inactive = no such curve, though single readings can be large; an effect the other way counts as inactive or inconclusive.

For COc1cc(-c2noc(C3CC(=O)N(c4cc(C)ccc4C)C3)n2)cc(OC)c1OC (configuration not stated) the results were TDP1 cell CPT 18µM and TDP1 cell noCPT 16µM.
`CCOc1ccccc1NC(=O)COC(=O)c1nc2nccc(C)n2n1` gave IL-1B inflam inh inactive, HT1080-NT tox inactive, TDP1 cell CPT inactive, TDP1 cell noCPT inactive and HT1080 IDH1KD tx inactive.
CC(C)Nc1ccc(-c2nc(-c3ccco3)no2)cc1[N+](=O)[O-] was read as TDP1 cell CPT inconclusive and TDP1 cell noCPT 16µM.
For CC1(C)CC(=O)C(C2C3=C(CC(C)(C)CC3=O)Oc3c(Br)cc(Br)cc32)=C(O)C1 (configuration not stated) the results were IL-1B inflam inh inactive, HT1080-NT tox inactive, TDP1 cell CPT inconclusive, TDP1 cell noCPT 18µM and HT1080 IDH1KD tx inactive.
COc1ccc(NC(=O)N(Cc2cc3cc(C)ccc3[nH]c2=O)CC2CCCO2)cc1 (configuration not stated) was read as IL-1B inflam inh inconclusive, HT1080-NT tox inactive, TDP1 cell CPT 18µM, TDP1 cell noCPT inconclusive and HT1080 IDH1KD tx inactive.
`CN(C)C(=O)c1cc2cc(Br)ccc2s1` gave IL-1B inflam inh inactive, HT1080-NT tox inactive, TDP1 cell CPT inactive, TDP1 cell noCPT inactive and HT1080 IDH1KD tx inactive.
COc1ccc(-c2nc3cnc(N4CCNCC4)nc3n(Cc3cccc(OC)c3)c2=O)cc1 was read as TDP1 cell CPT 6.5µM and TDP1 cell noCPT 4.6µM.
For CCn1c(SCC(=O)N2CCCCC2C)nc2ccsc2c1=O (configuration not stated) the results were IL-1B inflam inh inactive, HT1080-NT tox inactive, TDP1 cell CPT 10µM, TDP1 cell noCPT inconclusive and HT1080 IDH1KD tx inactive.
`COC(=O)c1cc(C(=O)c2c(C)cc3ccccn23)cc([N+](=O)[O-])c1` gave IL-1B inflam inh inactive, HT1080-NT tox 16µM, TDP1 cell CPT 8.2µM, TDP1 cell noCPT 12µM and HT1080 IDH1KD tx inconclusive.
Screening Cc1cc(C)c(NC(=O)C2CCN(c3nc4ccccc4[nH]3)CC2)c(C)c1 returned TDP1 cell CPT inconclusive and TDP1 cell noCPT inactive.
O=C(COc1ccc(Br)cc1)NCCCNC(=O)c1cccnc1 was read as IL-1B inflam inh inactive, HT1080-NT tox inconclusive, TDP1 cell CPT inconclusive, TDP1 cell noCPT inconclusive and HT1080 IDH1KD tx 10µM.
Screening Cc1ccc2cc3c(N)nn(C(=O)c4cccc(F)c4)c3nc2c1 returned TDP1 cell CPT inconclusive and TDP1 cell noCPT 7.3µM.
For Cc1c(C(=O)Nc2ccc(Cc3ccncc3)cc2)cccc1[N+](=O)[O-] the results were IL-1B inflam inh -50, HT1080-NT tox inconclusive, TDP1 cell CPT inconclusive, TDP1 cell noCPT inconclusive and HT1080 IDH1KD tx inconclusive.
Screening CC(=O)/C=C/c1ccc2ccccc2n1 returned IL-1B inflam inh -119.7, HT1080-NT tox inconclusive, TDP1 cell CPT 5.17µM, TDP1 cell noCPT 2.59µM and HT1080 IDH1KD tx inconclusive.
Screening COc1ccc(-c2nc3cc(C(C)C)ccc3o2)cc1NC(=O)COc1ccc(C)cc1C returned TDP1 cell CPT 6.5µM and TDP1 cell noCPT inconclusive.
`CCNC(=O)COC(=O)c1cc(-c2ccc(OC)cc2)nc2ccccc12` gave IL-1B inflam inh inactive, HT1080-NT tox inactive, TDP1 cell CPT inconclusive, TDP1 cell noCPT inconclusive and HT1080 IDH1KD tx inactive.
`CN(C(=O)c1c[nH]c2ccc(S(=O)(=O)Nc3cccc(C(F)(F)F)c3)cc2c1=O)C1CCCCC1` gave TDP1 cell CPT inactive and TDP1 cell noCPT inactive.
`CC(C)C[C@@]12C(=O)N(c3cccc(F)c3)C(=O)N1[C@H](c1ccc(Br)cc1)[C@@H]1C(=O)N(C(C)(C)C)C(=O)[C@@H]12` gave IL-1B inflam inh inactive, HT1080-NT tox inactive, TDP1 cell CPT inconclusive, TDP1 cell noCPT 21µM and HT1080 IDH1KD tx inactive.
For Cc1cc(C)c(S(=O)(=O)N2CCN(C(=O)c3cc(=O)[nH]c4ccccc34)CC2)c(C)c1 the results were IL-1B inflam inh inactive, HT1080-NT tox inactive[9.24 µM], TDP1 cell CPT 14.6µM, TDP1 cell noCPT 16.4µM and HT1080 IDH1KD tx inactive.
O=C1/C(=C/c2ccncc2)SC(=S)N1C1CCCCC1 was read as IL-1B inflam inh inactive, HT1080-NT tox inactive, TDP1 cell CPT inactive, TDP1 cell noCPT inconclusive and HT1080 IDH1KD tx inactive.
For COc1cc(OC)c2c(-c3ccccc3)cc(=O)oc2c1C(CC(=O)N1CCOCC1)c1ccc(N(C)C)cc1 (configuration not stated) the results were IL-1B inflam inh inactive, HT1080-NT tox inactive, TDP1 cell CPT inconclusive, TDP1 cell noCPT inconclusive and HT1080 IDH1KD tx inactive.
For CCCC1(CCC)C(=O)NC(=NCCc2ccc(OC)c(OC)c2)NC1=O the results were IL-1B inflam inh inactive, HT1080-NT tox inactive, TDP1 cell CPT inactive, TDP1 cell noCPT inactive and HT1080 IDH1KD tx inactive.
For COc1cccc(C2C3=C(N=c4s/c(=C\c5cccc(O)c5)c(=O)n42)c2ccccc2CC3)c1OC (configuration not stated) the results were IL-1B inflam inh -56.5, HT1080-NT tox inactive, TDP1 cell CPT inactive, TDP1 cell noCPT inconclusive and HT1080 IDH1KD tx inconclusive.
O=C(COC(=O)CN1C(=O)C2CCCCC2C1=O)Nc1c(Cl)cccc1Cl (configuration not stated) was read as IL-1B inflam inh inactive, HT1080-NT tox inactive[9.24 µM], TDP1 cell CPT inconclusive, TDP1 cell noCPT inactive and HT1080 IDH1KD tx inactive.
COc1ccc(C(CNC(=O)c2ccc(-c3ccccc3Cl)o2)N2CCCC2)cc1 (configuration not stated) was read as IL-1B inflam inh inactive, HT1080-NT tox inconclusive, TDP1 cell CPT 5.2µM, TDP1 cell noCPT 4.1µM and HT1080 IDH1KD tx inconclusive.
COCCNC(=O)/C(C#N)=C/c1ccc(O)cc1 was read as IL-1B inflam inh inactive, HT1080-NT tox inactive, TDP1 cell CPT inactive, TDP1 cell noCPT inactive and HT1080 IDH1KD tx inactive.
Screening O=C(Oc1cccc(-n2cnnn2)c1)c1ccccc1Cl returned IL-1B inflam inh inactive, HT1080-NT tox inactive, TDP1 cell CPT inactive, TDP1 cell noCPT inactive and HT1080 IDH1KD tx inactive.
`Cc1cccc(NC(=S)Nc2cccc(C)n2)n1` gave IL-1B inflam inh inactive, HT1080-NT tox inactive, TDP1 cell CPT inconclusive, TDP1 cell noCPT 5.2µM and HT1080 IDH1KD tx inactive.
Screening CCC1CCc2sc(C(=O)NNC(=S)NCC3CCCO3)cc2C1 (configuration not stated) returned IL-1B inflam inh inactive, HT1080-NT tox inactive, TDP1 cell CPT inconclusive, TDP1 cell noCPT inconclusive and HT1080 IDH1KD tx inactive.
